An excerpt weighted towards active compounds, which were near 3.5% of everything screened.
BoNT-F LC inh – blocks Botulinum neurotoxin F light chain protease. Multiplex microsphere protease cleavage assay, flow cytometry. inhibition, % at 10 µM. 360,000 tested, 0.22% active; in the data active means inhibition above about 35%, passing the limit was not always enough; inconclusive means no clear call, values can overlap the other calls; further: plate controls were buffer without enzyme for full effect and enzyme alone for no effect
BoNT A protease – BoNT A light chain protease inhibition; multiplex microsphere protease substrate cleavage, flow cytometry; inhibition, % at 10 µM; 360,000 tested, 0.17% active; AID 588499; further: plate controls were buffer without enzyme for full effect and enzyme alone for no effect
Anthrax LF prot – inhibitors of Bacillus anthracis lethal factor protease | P15917 | multiplex microsphere protease cleavage assay, LF | inhibition, % at 10 µM | 360,000 tested, 0.12% active | AID 588501; further: plate controls were buffer without enzyme for full effect and enzyme alone for no effect
Target sequence (P15917 whole entry, looked up): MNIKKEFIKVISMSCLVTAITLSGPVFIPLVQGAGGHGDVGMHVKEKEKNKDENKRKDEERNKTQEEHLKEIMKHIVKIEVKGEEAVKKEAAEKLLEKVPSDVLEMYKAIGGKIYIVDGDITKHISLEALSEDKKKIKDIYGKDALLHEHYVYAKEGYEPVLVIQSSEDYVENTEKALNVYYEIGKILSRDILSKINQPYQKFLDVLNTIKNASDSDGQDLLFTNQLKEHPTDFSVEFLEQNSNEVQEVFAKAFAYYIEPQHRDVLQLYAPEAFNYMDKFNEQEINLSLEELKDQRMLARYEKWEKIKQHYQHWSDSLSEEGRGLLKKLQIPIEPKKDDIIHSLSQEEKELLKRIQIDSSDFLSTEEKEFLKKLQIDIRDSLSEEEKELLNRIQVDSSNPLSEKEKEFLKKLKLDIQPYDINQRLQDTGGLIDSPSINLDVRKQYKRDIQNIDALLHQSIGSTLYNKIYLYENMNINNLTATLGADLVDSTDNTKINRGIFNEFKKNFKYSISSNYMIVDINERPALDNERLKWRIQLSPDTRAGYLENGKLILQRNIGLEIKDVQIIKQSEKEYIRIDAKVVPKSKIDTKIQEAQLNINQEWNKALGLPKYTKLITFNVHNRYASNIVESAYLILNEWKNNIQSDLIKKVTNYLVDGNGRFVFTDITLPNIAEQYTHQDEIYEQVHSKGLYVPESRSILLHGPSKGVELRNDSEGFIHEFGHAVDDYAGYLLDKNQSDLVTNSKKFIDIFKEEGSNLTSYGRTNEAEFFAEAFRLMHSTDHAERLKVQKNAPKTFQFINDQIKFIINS
Bead autofluor – counter-screen for toxin protease inhibitors: compound fluorescence | compound autofluorescence counterscreen, microsphere flow cytometry; stronger effect = higher value | fluorescence intensity (no concentration beside the values) | 360,000 tested, 3.1% active | AID 624483; in the data active means fluorescence intensity above about 16000; inconclusive means no clear call, values can overlap the other calls
Vc quorum ag – induces V. cholerae light production without autoinducers; V. cholerae BH1578 lux reporter, luminescence, 6 h; activation, % at 18.7 µM; 350,000 tested, 0.16% active; AID 588436; in the data active means activation mostly above about 9.7%, no sharp cut-off; inconclusive means no clear call, values can overlap the other calls; inactive means mostly below about 3.7%
* marks the source's active call; other numbers are inactive results; i = inactive; ? = inconclusive; . = not tested or not shown. Unless noted, no stated cut-off is given here; in the data, active means inhibition above about 30%; inconclusive means no clear call, values can overlap the other calls; inactive means below that.

SMILES	BoNT-F LC inh	BoNT A protease	Anthrax LF prot	Bead autofluor	Vc quorum ag
COc1ccc(-n2c(-c3ccccc3)cc3c2CCCC3=O)cc1	3.3	?	-3.9	22566*	i
O=C(NC1CCCCC1)C1CCN(C(=O)NCc2ccccc2)CC1	1.8	0.9	-2.5	16321*	3.0
COc1cc(OC)c(S(=O)(=O)Nc2ccc(C(=O)O)cc2)cc1S(=O)(=O)Nc1ccc(C(=O)O)cc1	4.9	1.2	-0.8	5361	-0.3
Cc1ccccc1NC(=S)Nc1ccccn1	36.8*	-2.5	-12.7	9236	-0.4
COc1cccc(C(=O)NCc2cccnc2)c1	-5.5	0.1	-2.9	10426	-0.4
N#C/C(=C\c1ccc(N2CCOCC2)o1)c1nc2ccccc2[nH]1	102.0*	-17.0	-4.1	11443	-0.6
Cc1ccc(-c2c3c([nH]c(=S)c2C#N)CCCC3)o1	-9.2	?	-0.1	24820*	-1.9
CCn1nnc(NC(=O)COc2cc(C)ccc2C(C)C)n1	-4.5	-1.9	-1.5	20175*	i
CSc1ccc(-c2nc(CSCC(=O)N3CCOCC3)c(C)o2)cc1	-3.3	?	-1.4	22931*	-2.6
Cn1c(SCc2ccccc2)nnc1-c1ccncc1	-1.0	?	2.6	24601*	-2.6
O=C1N=C(N2CCCCC2)S/C1=C\c1ccncc1	-1.4	-0.6	-3.1	6205	-2.0
C=CCn1c(=O)c2c3c(sc2n2c(Nc4ccc(OC)cc4)nnc12)CCCC3	5.0	-0.7	-5.0	3719	i
COC(=O)C1=C(C)OC(N)=C(C#N)C12C(=O)Nc1ccccc12 (stereo not drawn)	-8.9	-0.9	-7.5	4542	-0.4
CCOC(=O)CSc1ncc(OC)c(=O)[nH]1	4.8	0.3	9.1	10007	-0.6
COc1ccc(S(=O)(=O)Nc2ccccc2C(=O)N2CCOCC2)cc1Cl	-61.5	-40.0	-12.8	17400*	-2.2
COc1ccc(-c2csc(C(NC(C)=O)c3cccc(F)c3)n2)cc1 (stereo not drawn)	-1.5	-0.2	-6.4	2889	i
O=C(Nc1ccn(Cc2c(F)c(F)cc(F)c2F)n1)c1cccc(Cn2cc([N+](=O)[O-])cn2)c1	-1.0	-1.6	-2.5	23743*	2.0
C=CCc1cccc2cc(C(=O)NCc3cccnc3)c(=O)oc12	-7.2	-0.1	-2.4	10185	i
Cc1nnc(SCc2ccc(CSc3nnc(C)c(=O)[nH]3)cc2)[nH]c1=O	3.6	-0.2	-2.3	2508	-0.6
C=CCSc1nc(N)c(C#N)c(-c2ccc(C)cc2)c1C#N	-4.8	-0.3	-8.0	4379	-0.8
Cn1nccc1/C=C(/C#N)S(=O)(=O)c1ccccc1	4.5	-0.8	-7.7	?	i
CCOc1ccc(-c2csc(C3COc4ccccc4O3)n2)cc1 (stereo not drawn)	-2.8	0.6	-0.5	23266*	-1.0
CCSc1nnc(-c2ccc(S(=O)(=O)N3CCOCC3)cc2)n1CC1CCCO1 (stereo not drawn)	3.3	0.5	-7.9	15596	2.4
Oc1ccc(Oc2ccc(Oc3ccc(O)cc3)cc2)cc1	7.8	-5.2	-7.2	3666	-0.3
C[C@@H]1CN([C@@H](C)CO)C(=O)CCCn2nncc2CO[C@H]1CN(C)S(=O)(=O)c1ccc(-n2cccn2)cc1	1.8	-0.1	0.5	3602	-0.4
SMILES	BoNT-F LC inh	BoNT A protease	Anthrax LF prot	Bead autofluor	Vc quorum ag
O=C(Nc1cccc2c1CCCC2)C1CCN(c2nnnn2-c2ccccc2)CC1	13.1	1.0	-7.8	8810	-0.1
O=C1CC(NNC(=O)c2ccc(Br)cc2)C(=O)N1 (stereo not drawn)	42.8*	4.6	8.3	3778	-0.5
CCC(C)C(=O)Nn1c(C2CC2)nc2cc(OC)c(OC)cc2c1=O (stereo not drawn)	-1.8	-0.8	2.4	4514	i
COc1ccc(CN2CCN(c3cccc(C)c3C)CC2)cc1OC	9.5	5.9	-13.7	17421*	i
Cc1nn(-c2ccccc2)c(C)c1/C=C/C(=O)OCC(=O)Nc1ncc(C(F)(F)F)cc1Cl	-15.9	-0.6	-1.5	10026	-1.5
CC(=O)Nc1ccc(S(=O)(=O)NC2(C(F)(F)F)NC(=O)N(C3CCCC3)C2=O)cc1 (stereo not drawn)	-2.0	-0.4	-1.9	22547*	i
Cc1ccc(NC(=O)CCn2c(=O)[nH]c3ccsc3c2=O)cc1	.	.	.	.	i
CCc1cccc(NC(=O)c2cccc3c2C(=O)N(C2CCCCC2)C3)c1	-4.6	-2.6	-2.4	6035	-0.3
CCn1c(NC(=O)c2ccco2)c(-c2ccccc2Cl)c(=O)c2ccccc21	5.3	1.0	2.9	23199*	12.5
CCOC(=O)c1[nH]c2ccc(OC)cc2c1NC(=S)N1CCN(c2ccccc2OC)CC1	0.1	0.2	-2.0	2082	-0.2
COc1cc(CN2CCC(C(=O)NC3CCCC3)CC2)cc(Br)c1O	-4.7	-1.1	-2.6	23761*	i
CCSc1nnc(NC(=O)c2cc(C)on2)s1	-10.6	-2.0	-1.6	11082	-0.5
O=C(c1cc(-c2ccco2)on1)N1CCN(C(c2ccccc2)c2ccccc2)CC1	2.0	4.2	-5.9	21890*	-0.3
CC(=O)c1ccc(NC(=O)COC(=O)C2CC3C=CC2C3)cc1 (stereo not drawn)	3.1	-0.1	-4.3	2986	i
COc1ccc(NC(=O)CSc2nnc3n2CCCCC3)cc1	-2.3	1.0	3.2	4159	-0.4
O=C(N/N=C/c1ccc(Cl)cc1Cl)Nc1ccccc1	9.1	6.5	-13.0	20342*	-0.2
COc1ccc(-c2csc(C)n2)cc1OC	3.8	0.4	-2.7	23023*	i
Cc1ccc(CSCC(=O)Nc2ccc3c(c2)OCO3)cc1	-1.2	0.2	-4.8	22179*	-0.1
Cc1cc2ncn(-c3ncnc4scc(-c5ccccc5)c34)c2cc1C	-4.8	?	-0.1	24244*	i
Cc1ccc(NC(=O)CSc2nnc(CCNC(=O)OC(C)(C)C)o2)c(C)c1	-2.9	-0.5	8.5	9877	-0.3
COc1ccc(OCCNC(=S)Nc2cccc3ccccc23)cc1	-3.4	-0.4	-2.2	22439*	-0.2
Cn1c(SCc2ccc(Cl)cc2)nc(C(F)(F)F)cc1=O	-6.5	-2.2	-4.4	20153*	i
Cc1ccc2[nH]c(=O)c(CN(CCN3CCOCC3)C(=O)Nc3ccc(F)cc3)cc2c1	-17.1	-0.5	-2.3	2719	i
O=C(Nc1ccccc1C(F)(F)F)N1CCN(c2ccc3nnc(-c4ccc(F)cc4)n3n2)CC1	-8.6	0.2	-0.9	10256	-0.2
CC12CCC(=O)N1C(C(=O)Nc1cccc(F)c1)CS2 (stereo not drawn)	-12.8	-1.5	3.0	?	-0.3
O=[N+]([O-])/C=C/c1cn(Cc2ccc(Cl)cc2)c2ccccc12	11.8	39.1*	20.9	4418	-2.6
Cc1cc(C)n(CC(O)COCc2ccco2)n1 (stereo not drawn)	-1.5	?	-2.1	23131*	i
CC(C)(C)C(=O)COC(=O)c1cc(-c2cccnc2)nc2ccccc12	-6.7	0.9	4.3	5830	i

Screens deposited in PubChem by several laboratories.
